Assay outcomes (PubChem)
BAZ2B block – blocks human BAZ2B; Q9UIF8; actives 4.4% (n = 360,000); AlphaScreen BAZ2B-H3K14Ac peptide displacement; Potency, µM (doses to about 114 µM), hits mostly inhibitors; also: nearly all actives have a fitted effect of over 60% in size
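Inhibition is scored as reduced AlphaScreen emission. The BAZ2B/b-H3(5-23)K14Ac complex (50 nM each) in PBS pH 7.4, 0.01% Tween-20 meets compound (up to 110 uM) for 30 min at RT before bead addition.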
HP1b binding inh – HP1-beta chromodomain-methylated histone interaction inhibition. actives 0.56% (n = 390,000). Potency, µM (top dose mostly 114 µM), hits mostly inhibitors. P83916. AlphaScreen HP1-beta / biotin-H3K9me3 peptide binding; also: nearly all actives have a fitted effect of over 70% in size
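Compound inhibition of the preformed complex between 50 nM HP1-beta and 50 nM biotinylated H3K9me3 peptide was read by AlphaScreen. Buffer was PBS pH 7.4 with 0.01% Tween-20. Incubations ran 30 min at room temperature, with 10 ug/mL donor/acceptor beads.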
Sfp inh – inhibitors of Bacillus subtilis Sfp phosphopantetheinyl transferase; Q9F4F7; Biochemical Sfp PPTase activity, qHTS; Potency, µM, usual class: inhibitors; actives 3.5% (n = 310,000); AID 1490;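 also: the enzyme is Sfp with the accession as filed and its product quenches rhodamine fluorescence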
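Reaction rates are the 30-min fluorescence difference (ex 525, em 598 nm) in wells containing 15 nM Sfp, 5 uM rhodamine-CoA and 12.5 uM BHQ-2-YbbR at pH 7.6 with 10 mM MgCl2.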
G9a block – inhibitors of human histone lysine methyltransferase G9a; Q96KQ7; G9a H3K9 monomethylation, AlphaScreen, 2 h; Potency, µM (titrated, usually from 102 µM), most hits filed as inhibitors; actives 8.8% (n = 350,000); also: nearly all actives have a fitted effect of over 75% in size
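Compounds were preincubated with 20 nM G9a for 15 min, after which biotinylated H3K9 peptide (500 nM) and SAM (20 uM) started a 2 h room-temperature reaction. Monomethylated product was quantified by antibody-based AlphaScreen chemiluminescence.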
L3MBTL1 block – inhibitors of human L3MBTL1 | Potency, µM (doses to about 57.1 µM), hits mostly inhibitors | AlphaScreen L3MBTL1–H3K9me1 peptide binding | actives 0.66% (n = 230,000); also: nearly all actives have a fitted effect of over 60% in size
Target sequence (Q9Y468 whole entry, looked up): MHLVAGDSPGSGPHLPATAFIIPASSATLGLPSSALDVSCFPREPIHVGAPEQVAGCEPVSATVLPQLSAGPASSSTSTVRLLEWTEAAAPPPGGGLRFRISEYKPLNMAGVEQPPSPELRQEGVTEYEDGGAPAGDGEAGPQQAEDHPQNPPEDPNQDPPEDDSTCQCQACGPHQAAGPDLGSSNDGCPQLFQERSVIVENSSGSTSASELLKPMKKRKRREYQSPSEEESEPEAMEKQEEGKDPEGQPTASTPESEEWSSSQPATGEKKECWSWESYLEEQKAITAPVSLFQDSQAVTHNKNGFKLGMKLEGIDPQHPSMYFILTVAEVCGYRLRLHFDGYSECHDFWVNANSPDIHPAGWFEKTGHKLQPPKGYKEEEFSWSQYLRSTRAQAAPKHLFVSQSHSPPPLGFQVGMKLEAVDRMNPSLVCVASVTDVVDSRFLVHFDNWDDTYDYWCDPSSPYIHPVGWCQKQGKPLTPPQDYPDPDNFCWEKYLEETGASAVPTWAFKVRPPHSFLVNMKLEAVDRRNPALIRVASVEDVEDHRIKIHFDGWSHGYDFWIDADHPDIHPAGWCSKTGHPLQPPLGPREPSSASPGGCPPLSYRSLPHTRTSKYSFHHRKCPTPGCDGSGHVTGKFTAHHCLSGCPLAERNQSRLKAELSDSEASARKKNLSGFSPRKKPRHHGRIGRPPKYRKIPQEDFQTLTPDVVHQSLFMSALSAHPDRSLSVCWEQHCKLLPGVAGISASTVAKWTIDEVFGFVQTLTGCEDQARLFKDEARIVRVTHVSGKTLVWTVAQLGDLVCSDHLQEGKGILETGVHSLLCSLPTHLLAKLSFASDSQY
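Displacement of a biotinylated histone H3(1-15) peptide monomethylated at Lys9 (75 nM) from L3MBTL1 (50 nM) was measured by AlphaScreen after a 30 min room-temperature compound incubation; cefsulodin titration served as intraplate control.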
JMJD2A Tudor inh – JMJD2A Tudor domain (human) inhibition. AlphaScreen JMJD2A-Tudor / H3K4me3 peptide binding. Potency, µM (series often up to 114 µM), actives largely listed as inhibitors. actives 4.4% (n = 390,000). AID 504339; also: nearly all actives have a fitted effect of over 50% in size
Hits are given with their value; – = inactive; ? = inconclusive; · = not tested or not shown; [ ] = remark or other dose. In the library only some 12% were active in any assay of this set; here they are far more common. Calls follow the shape of the dose curve; as a rule, active = well fitted curve in the direction sought with a large enough effect; inconclusive = small, poorly fitted or top-dose-only effect, or another doubt; inactive = no such curve, though single readings can be large; an effect the other way counts as inactive or inconclusive.

SMILES | BAZ2B block | HP1b binding inh | Sfp inh | G9a block | L3MBTL1 block | JMJD2A Tudor inh
Cc1ccc(S(=O)(=O)N/N=C/c2cccn2-c2ccc(Cl)cc2)cc1 | – | ? | – | – | – | 56µM
COc1ccc(S(=O)(=O)N(C)C)cc1NC(=O)c1ccc(OCC(=O)N2CCOCC2)c(OC)c1 | – | – | · | 50µM | – | –
c1ccc2oc(-c3csc(NCC4CCCO4)n3)cc2c1 (stereo not drawn) | ? | ? | – | 40µM | – | ?
O=c1c2ccccc2nc2n1CCN2Cc1ccc(Cl)cc1 | – | – | – | – | – | –
C[C@@H](/C=C/c1ccc2ccccc2c1)C1COC(=O)C[C@H]1O (stereo partly drawn) | · | – | – | · | · | –
CCOC(=O)C(Cc1ccccc1)C(=O)Nc1ccc(N(CC)CC)cc1 (stereo not drawn) | ? | ? | – | 3.5µM | – | 50µM
CNC(=S)NNC(=O)CCn1nc(C)c(Br)c1C | – | – | – | – | · | –
O=C(CSc1ccc(Cl)cc1)Nc1nnc(-c2ccco2)o1 | 50µM | – | · | – | – | ?
NS(=O)(=O)c1ccc(Nc2nc3ccccc3nc2NS(=O)(=O)c2cccc([N+](=O)[O-])c2)cc1 | ? | – | – | 31.6µM | ? | ?
NS(=O)(=O)c1ccc(NCc2c(F)cccc2Cl)cc1 | – | – | – | – | – | –
Cc1ccc([N+](=O)[O-])cc1N=C(c1ccc([N+](=O)[O-])cc1)N1CCOCC1 | ? | ? | – | – | – | 79µM
C=CCn1c(N)c(C(=O)Nc2ccc(C)cc2)sc1=S | – | – | – | – | · | –
CC/C(=N\Nc1ccc([N+](=O)[O-])cc1[N+](=O)[O-])c1ccc(O)cc1 | 11µM | – | – | –[12.7 µM] | · | –
CCCCc1ccc(NC(=S)Nc2ccc(Nc3ccc(OC)cc3)cc2)cc1 | 14µM | ? | ? | 13µM | ? | 28µM
CCN=c1scc(-c2ccco2)n1/N=C/c1ccc(O)cc1 | 50.1µM | ? | 35.5µM | 35.5µM | · | 56.2µM
Cc1ccc(NCc2nnc(SCC(=O)NCc3ccco3)n2CC2CCCO2)cc1Cl (stereo not drawn) | – | – | – | ? | – | 79µM
Cc1c([N+](=O)[O-])c(C(=O)Sc2ccc(Br)cc2)nn1C | – | – | – | 25µM | – | –
N#Cc1c(-c2ccccc2)cc(-c2ccccc2)nc1SCC(O)CS(=O)(=O)Cc1ccc(Cl)cc1 (stereo not drawn) | – | ? | · | 1.8µM | · | ?
CCCC(C)c1nnc(NC(=O)CS(=O)(=O)Cc2ccccc2)s1 (stereo not drawn) | – | ? | – | 8.91µM | – | –
CC(C)C[C@H](NC(=O)CNC(=O)[C@H](C)NC(=O)[C@H](CC(C)C)NC(=O)[C@H](CCCNC(=N)N)NC(=O)[C@H](Cc1cnc[nH]1)NC(=O)[C@@H](NC(=O)[C@@H](N)C(C)C)[C@@H](C)O)C(=O)N[C@@H](CC(C)C)C(=O)N[C@@H](CO)C(=O)N[C@@H](CCCNC(=N)N)C(=O)N[C@@H](CO)C(=O)NCC(=O)NCC(=O)N[C@H](C(=O)N[C@H](C(=O)N[C@@H](CCCCN)C(=O)N[C@@H](CC(N)=O)C(=O)N[C@@H](CC(N)=O)C(=O)N[C@@H](Cc1ccccc1)C(=O)N[C@H](C(=O)N1CCC[C@H]1C(=O)N[C@H](C(=O)N[C@@H](CC(N)=O)C(=O)N[C@H](C(=O)NCC(=O)N[C@@H](CO)C(=O)N[C@@H](CCCCN)C(=O)N[C@@H](C)C(=O)N[C@@H](Cc1ccccc1)C(N)=O)C(C)C)[C@@H](C)O)C(C)C)C(C)C)C(C)C | · | · | – | · | · | ·
Oc1ccc(C2Oc3cc(O)cc(O)c3CC2O)cc1 (stereo not drawn) | · | · | – | –[2.33 µM] | · | ·
Cc1cc2n(n1)CCCN2C(=O)Nc1cccc(C)c1C | – | – | · | – | · | –
O=C(Nc1cccc(-c2nn3c(=O)cc(N4CCNCC4)nc3s2)c1)c1ccncc1 | · | · | · | · | · | –
CC(C)[C@H](NC(=O)c1ccc(F)cc1)C(=O)NC1=NCCS1 | – | – | – | – | – | 17.8µM
C=CCn1c(O)c(C2=c3ccccc3=NC2=O)sc1=Nc1ccc(O)cc1 | 22µM | ? | – | –[12.7 µM] | · | 22µM
Cc1ccccc1N1C(=O)c2cc(S(N)(=O)=O)c(Cl)cc2N[C@H]1C | · | · | – | ? | · | ·
CCn1c2ccccc2c2cc(C3C(C#N)=C(C)NC(C)=C3C#N)ccc21 | – | – | – | – | – | –
CC1=C(C(=O)Nc2ccc(Cl)cc2)C(c2ccncc2)C(C#N)=C(SCC(N)=O)N1 (stereo not drawn) | – | – | 89.1µM | ? | · | –
C=CCNC(=O)CN1CCN(Cc2ccc3c(c2)OCO3)CC1 | – | – | – | · | – | –
